# The campaign covered roughly 5,500 compounds. About 2,000 (36%) were called active. Another 18% or so got no clear call; they are omitted. This is one part of the list. Unmarked numbers belong to inactive results. Cut-off read from the data, not from the text of the source: active = normalized growth mostly below about 0.91 (no sharp cut-off); inconclusive = no clear call, values can overlap the other calls; inactive = mostly above about 0.92.
# Assay: chemical genetic growth profiling, strain panel (AID 1159580);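 note: tested at 20 µM; growth read once vehicle control cultures reached saturation at 30 °C; 1 = growth at the plate median or of vehicle wells; lower values mean less growth of the strain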
# Details: growth OD
# [1] = S. cerevisiae deletion strains, locus YBR021W, strain FUR4, hits give low values
# [2] = S. cerevisiae deletion strains, locus YBR229C, strain ROT2, hits give low values
# [3] = S. cerevisiae deletion strains, locus YCL029C, strain bik1, hits give low values
# [4] = S. cerevisiae deletion strains, locus YDL035C, strain GPR1, hits give low values
# [5] = S. cerevisiae deletion strains, locus YDL074C, strain BRE1, hits give low values
# [6] = S. cerevisiae deletion strains, locus YDL101C, strain DUN1, hits give low values
# [7] = S. cerevisiae deletion strains, locus YDL185W, strain tfp1, hits give low values
# [8] = S. cerevisiae deletion strains, locus YDL192W, strain arf1, hits give low values
# [9] = S. cerevisiae deletion strains, locus YDR101C, strain arx1, hits give low values
# [10] = S. cerevisiae deletion strains, locus YDR162C, strain NBP2, hits give low values
# [11] = S. cerevisiae deletion strains, locus YDR318W, strain mcm21, hits give low values
# [12] = S. cerevisiae deletion strains, locus YDR388W, hits give low values
# [13] = S. cerevisiae deletion strains, locus YDR502C, strain sam2, hits give low values
# [14] = S. cerevisiae deletion strains, locus YER110C, hits give low values
# [15] = S. cerevisiae deletion strains, locus YER155C, strain BEM2, hits give low values
# [16] = S. cerevisiae deletion strains, locus YER167W, strain BCK2, hits give low values
# [17] = S. cerevisiae deletion strains, locus YGL078C, strain dbp3, hits give low values
# [18] = S. cerevisiae deletion strains, locus YGL086W, strain mad1, hits give low values
# [19] = S. cerevisiae deletion strains, locus YGL248W, strain PDE1, hits give low values
# [20] = S. cerevisiae deletion strains, locus YGR135W, strain pre9, hits give low values
# [21] = S. cerevisiae deletion strains, locus YGR252W, strain gcn5, hits give low values
# [22] = S. cerevisiae deletion strains, locus YHR079C, strain IRE1 (second series), hits give low values
# [23] = S. cerevisiae deletion strains, locus YHR094C, strain hxt1, hits give low values
# [24] = S. cerevisiae deletion strains, locus YHR129C, strain ARP1, hits give low values
# [25] = S. cerevisiae deletion strains, locus YHR200W, strain rpn10, hits give low values
# [26] = S. cerevisiae deletion strains, locus YIL066C, strain RNR3, hits give low values
# [27] = S. cerevisiae deletion strains, locus YIL073C, strain SPO22, hits give low values
# [28] = S. cerevisiae deletion strains, locus YIL125W, strain kgd1, hits give low values
# [29] = S. cerevisiae deletion strains, locus YIR030C, strain dcg1, hits give low values
# [30] = S. cerevisiae deletion strains, locus YJL095W, strain BCK1, hits give low values
# [31] = S. cerevisiae deletion strains, locus YJL134W, strain LCB3, hits give low values
# [32] = S. cerevisiae deletion strains, locus YJL168C, strain set2, hits give low values
# [33] = S. cerevisiae deletion strains, locus YJL187C, strain SWE1 (second series), hits give low values
# [34] = S. cerevisiae deletion strains, locus YJR043C, strain POL32, hits give low values
# [35] = S. cerevisiae deletion strains, locus YKL068W, hits give low values
# [36] = S. cerevisiae deletion strains, locus YKL085W, strain MDH1 (second series), hits give low values
# [37] = S. cerevisiae deletion strains, locus YKL085W, strain MDH1, hits give low values
# [38] = S. cerevisiae deletion strains, locus YKR001C, strain vps1, hits give low values
# [39] = S. cerevisiae deletion strains, locus YLR039C, strain RIC1, hits give low values
# [40] = S. cerevisiae deletion strains, locus YLR058C, strain SHM2, hits give low values
# [41] = S. cerevisiae deletion strains, locus YLR102C, strain apc9, hits give low values
# [42] = S. cerevisiae deletion strains, locus YLR268W, strain sec22, hits give low values
# [43] = S. cerevisiae deletion strains, locus YLR371W, strain rom2, hits give low values
# [44] = S. cerevisiae deletion strains, locus YLR418C, strain cdc73, hits give low values
# [45] = S. cerevisiae deletion strains, locus YML016C, strain PPZ1, hits give low values
# [46] = S. cerevisiae deletion strains, locus YML032C, strain rad52, hits give low values
# [47] = S. cerevisiae deletion strains, locus YML124C, strain tub3, hits give low values
# [48] = S. cerevisiae deletion strains, locus YMR078C, strain ctf18, hits give low values
# [49] = S. cerevisiae deletion strains, locus YMR223W, strain ubp8, hits give low values
# [50] = S. cerevisiae deletion strains, locus YMR307W, strain GAS1, hits give low values
# [51] = S. cerevisiae deletion strains, locus YNL067W, strain RPL9B, hits give low values
# [52] = S. cerevisiae deletion strains, locus YNL153C, strain GIM3, hits give low values
# [53] = S. cerevisiae deletion strains, locus YNL233W, strain BNI4, hits give low values
# [54] = S. cerevisiae deletion strains, locus YNL250W, strain rad50, hits give low values
# [55] = S. cerevisiae deletion strains, locus YNL271C, strain bni1, hits give low values
# [56] = S. cerevisiae deletion strains, locus YNL298W, strain CLA4, hits give low values
# [57] = S. cerevisiae deletion strains, locus YNL307C, strain MCK1, hits give low values
# [58] = S. cerevisiae deletion strains, locus YNR052C, strain pop2, hits give low values
# [59] = S. cerevisiae deletion strains, locus YOL006C, strain TOP1, hits give low values
# [60] = S. cerevisiae deletion strains, locus YOL012C, strain htz1
# [61] = S. cerevisiae deletion strains, locus YOL147C, strain pex11, hits give low values
# [62] = S. cerevisiae deletion strains, locus YOR061W, strain CKA2, hits give low values
# [63] = S. cerevisiae deletion strains, locus YOR069W, strain VPS5, hits give low values
# [64] = S. cerevisiae deletion strains, locus YOR136W, strain idh2, hits give low values
# [65] = S. cerevisiae deletion strains, locus YOR144C, strain elg1, hits give low values
# [66] = S. cerevisiae deletion strains, locus YOR184W, strain ser1, hits give low values
# [67] = S. cerevisiae deletion strains, locus YOR316C, strain cot1, hits give low values
# [68] = S. cerevisiae deletion strains, locus YPR119W, strain clb2, hits give low values
# [69] = S. cerevisiae deletion strains, locus YPR141C, strain kar3, hits give low values
# [70] = S. cerevisiae deletion strains, locus YPR163C, strain tif3, hits give low values
# [71] = S. cerevisiae deletion strains, locus YPR167C, strain met16, hits give low values
# [72] = S. cerevisiae deletion strains, strain wtn01, hits give low values
smiles,measurement,setting,value
COc1c(CC=C(C)C)c2c(c3oc(=O)c(-c4ccc(OC(C)=O)cc4)c(OC(C)=O)c13)C=CC(C)(C)O2,normalized growth,"S. cerevisiae deletion strains, locus YAL013W, strain DEP1, hits give low values",0.996
same,normalized growth,[1],0.986
same,normalized growth,[2],1.03
same,normalized growth,[3],1.02
same,normalized growth,[4],1.04
same,normalized growth,[5],1.08
same,normalized growth,[6],1.03
same,normalized growth,[7],1.02
same,normalized growth,[8],1.05
same,normalized growth,[9],1.01
same,normalized growth,[10],1.04
same,normalized growth,[11],1.02
same,normalized growth,[12],1.02
same,normalized growth,[13],1.03
same,normalized growth,[14],1.01
same,normalized growth,[15],1.01
same,normalized growth,[16],1.02
same,normalized growth,[17],1
same,normalized growth,[18],1.03
same,normalized growth,[19],1.08
same,normalized growth,[20],1.02
same,normalized growth,[21],1.1
same,normalized growth,[22],1.02
same,normalized growth,[23],1
same,normalized growth,[24],1
same,normalized growth,[25],1.03
same,normalized growth,[26],1.02
same,normalized growth,[27],1.06
same,normalized growth,[28],1.02
same,normalized growth,[29],0.996
same,normalized growth,[30],1.12
same,normalized growth,[31],1.01
same,normalized growth,[32],0.997
same,normalized growth,[33],1.03
same,normalized growth,[34],1.07
same,normalized growth,"S. cerevisiae deletion strains, locus YJR075W, strain HOC1, hits give low values",1.03
same,normalized growth,[35],0.995
same,normalized growth,[36],1.01
same,normalized growth,[37],1.01
same,normalized growth,"S. cerevisiae deletion strains, locus YKL190W, strain CNB1, hits give low values",0.997
same,normalized growth,[38],1.05
same,normalized growth,[39],1.12
same,normalized growth,[40],1.04
same,normalized growth,[41],1
same,normalized growth,[42],1.04
same,normalized growth,"S. cerevisiae deletion strains, locus YLR330W, strain CHS5, hits give low values",1.02
same,normalized growth,[43],1.05
same,normalized growth,[44],1.08
same,normalized growth,[45],1.03
same,normalized growth,[46],1.01
same,normalized growth,[47],0.994
same,normalized growth,[48],1
same,normalized growth,[49],1.03
same,normalized growth,[50],1.15
same,normalized growth,[51],1
same,normalized growth,[52],1.03
same,normalized growth,[53],1.06
same,normalized growth,[54],0.989
same,normalized growth,[55],1.01
same,normalized growth,[56],1.01
same,normalized growth,[57],1
same,normalized growth,[58],1.01
same,normalized growth,[59],1.17
same,normalized growth,[60],1.04
same,normalized growth,[61],1.02
same,normalized growth,[62],1.02
same,normalized growth,[63],1.02
same,normalized growth,[64],1
same,normalized growth,[65],1.01
same,normalized growth,[66],1.04
same,normalized growth,[67],1.01
same,normalized growth,[68],1
same,normalized growth,[69],1
same,normalized growth,[70],1.02
same,normalized growth,[71],1
same,normalized growth,[72],1.04
same,normalized growth,"S. cerevisiae strains, strain wild type, hits give low values",1.02
COc1c(CC=C(C)C)c2c(c3oc(=O)c(-c4ccc(O)cc4)c(O)c13)C=CC(C)(C)O2,normalized growth,[1],0.918
same,normalized growth,[2],1.01
same,normalized growth,[3],0.841 (active)
same,normalized growth,[4],0.918
same,normalized growth,[5],0.687 (active)
same,normalized growth,[6],0.964
same,normalized growth,[7],1.03
same,normalized growth,[8],0.875 (active)
same,normalized growth,[9],0.92
same,normalized growth,"S. cerevisiae deletion strains, locus YDR150W, strain NUM1, hits give low values",1.03
same,normalized growth,[10],0.875
same,normalized growth,[11],0.896 (active)
same,normalized growth,[12],0.975
same,normalized growth,[13],0.94
same,normalized growth,"S. cerevisiae deletion strains, locus YEL061C, strain CIN8, hits give low values",0.968
same,normalized growth,[14],0.986
same,normalized growth,[15],0.752 (active)
same,normalized growth,[16],0.951
same,normalized growth,[17],1
same,normalized growth,[18],0.937
same,normalized growth,[19],0.921
same,normalized growth,[20],0.989
same,normalized growth,"S. cerevisiae deletion strains, locus YGR229C, strain SMI1, hits give low values",0.722 (active)
same,normalized growth,[21],1.02
same,normalized growth,"S. cerevisiae deletion strains, locus YHR030C, strain SLT2, hits give low values",0.974
same,normalized growth,[22],0.979
same,normalized growth,[23],0.976
same,normalized growth,[24],0.899 (active)
same,normalized growth,[25],0.908 (active)
same,normalized growth,[26],0.903
same,normalized growth,[27],0.952
same,normalized growth,[28],0.957
same,normalized growth,[29],0.953
same,normalized growth,[30],0.74 (active)
same,normalized growth,[31],1.01
same,normalized growth,[32],0.961
same,normalized growth,[33],0.945
same,normalized growth,[34],0.947
same,normalized growth,"S. cerevisiae deletion strains, locus YKL009W, strain mrt4, hits give low values",0.985
same,normalized growth,[35],1.01
same,normalized growth,[36],0.958
same,normalized growth,[37],0.958
same,normalized growth,[38],0.869 (active)
same,normalized growth,[39],0.889
same,normalized growth,[40],0.912
same,normalized growth,[41],0.978
same,normalized growth,[42],0.853 (active)
same,normalized growth,[43],0.769 (active)
same,normalized growth,[44],0.649 (active)
same,normalized growth,[45],0.992
same,normalized growth,[46],0.896 (active)
same,normalized growth,[47],0.983
same,normalized growth,[48],0.98
same,normalized growth,[49],0.925
same,normalized growth,[50],0.773
same,normalized growth,[51],0.97
same,normalized growth,[52],0.922
same,normalized growth,[53],0.881
same,normalized growth,[54],1.04
same,normalized growth,[55],0.998
same,normalized growth,[56],0.989
same,normalized growth,[57],0.677 (active)
same,normalized growth,"S. cerevisiae deletion strains, locus YNL322C, strain KRE1, hits give low values",0.972
same,normalized growth,[58],0.917
same,normalized growth,[59],0.779
same,normalized growth,[60],0.812
same,normalized growth,[61],0.902 (active)
same,normalized growth,[62],0.982
same,normalized growth,[63],0.997
same,normalized growth,[64],0.934
same,normalized growth,[65],0.968
same,normalized growth,[66],0.476 (active)
same,normalized growth,[67],0.976
same,normalized growth,[68],0.977
same,normalized growth,[69],1
same,normalized growth,[70],0.84 (active)
same,normalized growth,[71],0.938
same,normalized growth,[72],0.905

# Reference: PubChem BioAssay AID1159580 (chemical genetic matrix, 2015)
